From PubChem BioAssay AID1159580 (chemical genetic matrix, 2015)
Hit rate of the full screen: of about 5,500 compounds, about 2,000 (36%) were called active. About 18% were inconclusive and are not listed. Some of the results follow. A number with no mark means an inactive call. Cut-off read from the data, not from the text of the source: active = normalized growth mostly below about 0.91 (no sharp cut-off); inconclusive = no clear call, values can overlap the other calls; inactive = mostly above about 0.92.

Experiment: chemical genetic growth profiling, strain panel (AID 1159580);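 note: tested at 20 µM; growth read once vehicle control cultures reached saturation at 30 °C; 1 = growth at the plate median or of vehicle wells; lower values mean less growth of the strain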
Settings: S. cerevisiae deletion strains, growth OD
[1] = locus YAL040C, strain CLN3, hits give low values
[2] = locus YCL061C, strain MRC1 (second series), hits give low values
[3] = locus YDR363W, strain ESC2, hits give low values
[4] = locus YER002W, strain NOP16, hits give low values
[5] = locus YGR078C, strain PAC10, hits give low values
[6] = locus YNL153C, strain GIM3, hits give low values
[7] = locus YNL175C, strain NOP13, hits give low values
[8] = locus YNL197C, strain WHI3, hits give low values
[9] = locus YNL224C, strain SQS1, hits give low values
[10] = locus YNL322C, strain KRE1, hits give low values
[11] = locus YOR083W, strain WHI5 (second series), hits give low values

## Fc1ccc(Nc2nc(-c3ccc(F)c(F)c3)cs2)c(F)c1
Locus YAR019C, strain CDC15, hits give low values
  normalized growth: 0.14 (active)
Locus YBL105C, strain PKC1, hits give low values
  normalized growth: 0.104 (active)
Locus YBR135W, strain CKS1, hits give low values
  normalized growth: 0.0961 (active)
Locus YBR136W, strain MEC1, hits give low values
  normalized growth: 0.0962 (active)
Locus YBR160W, strain CDC28, hits give low values
  normalized growth: 0.12 (active)
Locus YDL017W, strain CDC7, hits give low values
  normalized growth: 0.128 (active)
Locus YDL028C, strain MPS1, hits give low values
  normalized growth: 0.104 (active)
Locus YDL101C, strain DUN1, hits give low values
  normalized growth: 0.282 (active)
Locus YDL108W, strain KIN28, hits give low values
  normalized growth: 0.132 (active)
Locus YDL132W, strain cdc53, hits give low values
  normalized growth: 0.0939 (active)
Locus YDL214C, strain PRR2, hits give low values
  normalized growth: 0.182 (active)
Locus YDR052C, strain DBF4, hits give low values
  normalized growth: 0.181 (active)
Locus YDR054C, strain cdc34, hits give low values
  normalized growth: 0.094 (active)
Locus YDR226W, strain ADK1, hits give low values
  normalized growth: 0.107 (active)
Locus YDR477W, strain SNF1, hits give low values
  normalized growth: 0.102 (active)
Locus YER123W, strain YCK3, hits give low values
  normalized growth: 0.173 (active)
Locus YER133W, strain GLC7, hits give low values
  normalized growth: 0.17 (active)
Locus YFL009W, strain cdc4, hits give low values
  normalized growth: 0.0952 (active)
Locus YFL029C, strain CAK1, hits give low values
  normalized growth: 0.0895 (active)
Locus YFR003C, strain YPI1, hits give low values
  normalized growth: 0.105 (active)
Locus YFR019W, strain FAB1, hits give low values
  normalized growth: 0.102 (active)
Locus YFR028C, strain CDC14, hits give low values
  normalized growth: 0.0972 (active)
Locus YGR040W, strain KSS1, hits give low values
  normalized growth: 0.102 (active)
Locus YGR052W, strain FMP48, hits give low values
  normalized growth: 0.144 (active)
Locus YGR092W, strain DBF2, hits give low values
  normalized growth: 0.11 (active)
Locus YHR030C, strain SLT2, hits give low values
  normalized growth: 0.141 (active)
Locus YHR079C, strain IRE1, hits give low values
  normalized growth: 0.158 (active)
Locus YHR082C, strain KSP1, hits give low values
  normalized growth: 0.155 (active)
Locus YHR205W, strain SCH9, hits give low values
  normalized growth: 0.000718 (active)
Locus YIL147C, strain SLN1, hits give low values
  normalized growth: 0.133 (active)
Locus YJL095W, strain BCK1, hits give low values
  normalized growth: 0.133 (active)
Locus YJL128C, strain PBS2, hits give low values
  normalized growth: 0.0972 (active)
Locus YJL157C, strain FAR1, hits give low values
  normalized growth: 0.199 (active)
Locus YJR016C, strain ILV3, hits give low values
  normalized growth: 0.0878 (active)
Locus YJR066W, strain TOR1 (second series), hits give low values
  normalized growth: 0.0987 (active)
Locus YJR066W, strain TOR1, hits give low values
  normalized growth: 0.111 (active)
Locus YKL048C, strain ELM1, hits give low values
  normalized growth: 0.145 (active)
Locus YKL067W, strain YNK1, hits give low values
  normalized growth: 0.182 (active)
Locus YKL101W, strain HSL1, hits give low values
  normalized growth: 0.132 (active)
Locus YKL193C, strain SDS22, hits give low values
  normalized growth: 0.0966 (active)
Locus YKL203C, strain TOR2, hits give low values
  normalized growth: 0.104 (active)
Locus YLR113W, strain HOG1, hits give low values
  normalized growth: 0.189 (active)
Locus YLR133W, strain CKI1, hits give low values
  normalized growth: 0.0955 (active)
Locus YLR403W, strain SFP1, hits give low values
  normalized growth: 0.0012 (active)
Locus YML070W, strain DAK1, hits give low values
  normalized growth: 0.113 (active)
Locus YMR001C, strain CDC5, hits give low values
  normalized growth: 0.0929 (active)
Locus YMR205C, strain PFK2 (second series), hits give low values
  normalized growth: 0.0941 (active)
Locus YMR277W, strain FCP1, hits give low values
  normalized growth: 0.0934 (active)
Locus YNL006W, strain LST8, hits give low values
  normalized growth: 0.106 (active)
Locus YNL020C, strain ARK1, hits give low values
  normalized growth: 0.107 (active)
Locus YNL161W, strain CBK1, hits give low values
  normalized growth: 0.475 (active)
Locus YNL183C, strain NPR1, hits give low values
  normalized growth: 0.155 (active)
Locus YNL207W, strain RIO2, hits give low values
  normalized growth: 0.114 (active)
Locus YNL222W, strain SSU72, hits give low values
  normalized growth: 0.101 (active)
Locus YNL307C, strain MCK1 (second series), hits give low values
  normalized growth: 0.117 (active)
Locus YOL078W, strain AVO1, hits give low values
  normalized growth: 0.092 (active)
Locus YOL136C, strain PFK27, hits give low values
  normalized growth: 0.197 (active)
Locus YOR061W, strain CKA2, hits give low values
  normalized growth: 0.102 (active)
Locus YOR119C, strain RIO1, hits give low values
  normalized growth: 0.107 (active)
Locus YOR231W, strain MKK1, hits give low values
  normalized growth: 0.169 (active)
Locus YOR329C, strain SCD5, hits give low values
  normalized growth: 0.117 (active)
Locus YPL031C, strain PHO85, hits give low values
  normalized growth: 0.114 (active)
Locus YPL153C, strain RAD53, hits give low values
  normalized growth: 0.116 (active)
Locus YPL204W, strain HRR25, hits give low values
  normalized growth: 0.104 (active)
Locus YPL209C, strain IPL1, hits give low values
  normalized growth: 0.0912 (active)
Locus YPL256C, strain CLN2, hits give low values
  normalized growth: 0.179 (active)
Locus YPR025C, strain CCL1, hits give low values
  normalized growth: 0.0957 (active)
Locus YPR106W, strain ISR1, hits give low values
  normalized growth: 0.099 (active)
Locus YPR111W, strain DBF20, hits give low values
  normalized growth: 0.101 (active)
Strain NNK1, hits give low values
  normalized growth: 0.114 (active)
Strain TSCII, hits give low values
  normalized growth: 0.106 (active)

## N[C@@H](CCCC(=O)O)C(=O)O
Locus YAL013W, strain DEP1, hits give low values
  normalized growth: 1.01
[1]
  normalized growth: 1.08
[2]
  normalized growth: 1.01
[3]
  normalized growth: 1.02
[4]
  normalized growth: 0.981
[5]
  normalized growth: 1.01
Locus YJR075W, strain HOC1, hits give low values
  normalized growth: 1.01
Locus YMR263W, strain SAP30, hits give low values
  normalized growth: 1
[6]
  normalized growth: 1.02
[7]
  normalized growth: 1
[8]
  normalized growth: 1.03
[9]
  normalized growth: 0.988
[10]
  normalized growth: 1.02
[11]
  normalized growth: 0.993
Locus YPL055C, strain LGE1, hits give low values
  normalized growth: 0.988

## C[N+](C)(C)CC#CCN1CCCC1=O
[1]
  normalized growth: 0.99
[2]
  normalized growth: 0.996
Locus YDR150W, strain NUM1, hits give low values
  normalized growth: 1.01
[3]
  normalized growth: 1
[4]
  normalized growth: 0.985
[5]
  normalized growth: 0.991
Locus YMR307W, strain GAS1, hits give low values
  normalized growth: 1.01
[6]
  normalized growth: 0.994
[7]
  normalized growth: 0.996
[8]
  normalized growth: 0.996
[9]
  normalized growth: 0.996
[10]
  normalized growth: 1
[11]
  normalized growth: 1.01
